# Only some compounds are listed: those with a hit (about 6.9% of all), similar ones and a draw of the others.
# JMJD2A Tudor inh: qHTS Assay for Inhibitors of JMJD2A-Tudor Domain; Lysine-specific demethylase 4A (Homo sapiens), O75164; actives 4.4% (n = 390,000); AlphaScreen JMJD2A-Tudor / H3K4me3 peptide binding; AID 504339, 2011; Potency, µM (highest dose often 114 µM), for the others: at the top dose activity change, negative = inhibition, actives largely listed as inhibitors; further: on the % scale 0 is the no-effect control and ±100 the full control effect; nearly all actives have a fitted effect of over 50% in size
# HP1b binding inh: HTS for Inhibitors of HP1-beta Chromodomain Interactions with Methylated Histone Tails. AID 540317, 2011. Chromobox protein homolog 1 (Homo sapiens), P83916. actives 0.56% (n = 390,000). AlphaScreen HP1-beta / biotin-H3K9me3 peptide binding. Potency, µM (highest dose often 114 µM), for inactives: at the top dose activity change, negative = inhibition, usual class: inhibitors; further: nearly all actives have a fitted effect of over 70% in size
#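 AlphaScreen: HP1-beta (50 nM) preformed 30 min with biotin-H3(1-18)K9me3 peptide (50 nM) in PBS pH 7.4, 0.01% Tween-20. Compound added for 30 min at RT, then streptavidin donor/nickel chelate acceptor beads (10 ug/mL) for 30 min.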
# L3MBTL1 inh: qHTS Assay for the Inhibitors of L3MBTL1; AlphaScreen L3MBTL1–H3K9me1 peptide binding; Potency, µM (titrated, usually from 57.1 µM), for the others: at the top dose activity, negative = inhibition, actives largely listed as inhibitors; actives 0.66% (n = 230,000); AID 485360, 2010; further: on the % scale 0 is the no-effect control and ±100 the full control effect; nearly all actives have a fitted effect of over 60% in size
# Target sequence (Q9Y468 whole entry, looked up): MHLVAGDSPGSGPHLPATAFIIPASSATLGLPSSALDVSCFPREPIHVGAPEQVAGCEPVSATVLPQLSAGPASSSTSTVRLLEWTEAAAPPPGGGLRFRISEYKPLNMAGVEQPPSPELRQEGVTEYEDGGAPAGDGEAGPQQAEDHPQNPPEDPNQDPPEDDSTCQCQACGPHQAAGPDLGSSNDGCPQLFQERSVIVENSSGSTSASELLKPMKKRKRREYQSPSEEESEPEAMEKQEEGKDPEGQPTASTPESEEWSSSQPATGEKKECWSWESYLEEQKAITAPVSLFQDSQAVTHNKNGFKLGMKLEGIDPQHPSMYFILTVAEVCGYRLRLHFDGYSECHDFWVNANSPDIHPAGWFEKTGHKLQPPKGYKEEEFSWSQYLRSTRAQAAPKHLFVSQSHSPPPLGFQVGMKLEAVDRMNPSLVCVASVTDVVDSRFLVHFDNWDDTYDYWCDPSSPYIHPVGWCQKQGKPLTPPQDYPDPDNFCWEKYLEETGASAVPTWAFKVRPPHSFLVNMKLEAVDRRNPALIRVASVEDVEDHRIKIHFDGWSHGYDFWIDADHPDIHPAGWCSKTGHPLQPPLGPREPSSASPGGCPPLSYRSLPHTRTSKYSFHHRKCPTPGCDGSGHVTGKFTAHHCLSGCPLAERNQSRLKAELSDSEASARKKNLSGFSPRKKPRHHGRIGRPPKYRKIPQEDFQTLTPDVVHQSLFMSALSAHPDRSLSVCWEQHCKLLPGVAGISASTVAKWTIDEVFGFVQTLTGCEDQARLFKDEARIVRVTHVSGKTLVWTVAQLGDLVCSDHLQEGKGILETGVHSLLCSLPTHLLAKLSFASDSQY
#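 L3MBTL1 (50 nM) pre-complexed 30 min with biotinylated H3(1-15)K9me1 peptide (75 nM), then compounds added for 30 min at room temperature; AlphaScreen streptavidin donor/nickel chelate acceptor beads (10 ug/mL final) read after 30 min dark incubation.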
# PLK1 PBD block: qHTS for Inhibitors of PLK1-PDB (polo-like kinase 1 - polo-box domain): Primary Screen | Plk1 PBD binding of FITC phosphopeptide, fluorescence polarization | actives 2.8% (n = 360,000) | AID 720504, 2013 | Potency, µM, without a hit: max response, negative = inhibition, most hits filed as inhibitors | Serine/threonine-protein kinase PLK1 (Homo sapiens), P53350; further: series mostly up to about 57 µM; on the % scale 0 is the no-effect control and ±100 the full control effect; nearly all actives have a fitted effect of over 65% in size
# BAZ2B block: qHTS Assay for Inhibitors of BAZ2B | Bromodomain adjacent to zinc finger domain protein 2B (Homo sapiens), Q9UIF8 | AlphaScreen BAZ2B-H3K14Ac peptide displacement | Potency, µM (doses to about 114 µM), without a hit: top-dose activity change, negative = inhibition, usual class: inhibitors | actives 4.4% (n = 360,000) | AID 504333, 2011; further: on the % scale 0 is the no-effect control and ±100 the full control effect; nearly all actives have a fitted effect of over 60% in size
#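 Multi-concentration screen (max 110 uM) measuring displacement of acetylated histone H3 peptide from BAZ2B by AlphaScreen, using 50 nM protein, 50 nM peptide and 10 ug/mL streptavidin donor plus Ni-chelate acceptor beads.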
# VDR inh: Inhibitors of the vitamin D receptor (VDR): qHTS. Vitamin D3 receptor (Homo sapiens), P11473. VDR-SRC2-3 peptide fluorescence polarization, 2 h. Potency, µM, without a hit: max response, negative = inhibition, most hits filed as inhibitors. actives 0.93% (n = 400,000); further: on the % scale 0 is the no-effect control and ±100 the full control effect
#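 FP read-out; VDR + SRC2-3 coactivator peptide; 23 nl compound by pintool; 2 h RT incubation; reagents held at 4 deg C, protected from light.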
# * hit, by the source's call; ? = inconclusive; · = not tested or not shown; [ ] = remark or other dose. The call rests on the fitted dose curve; in most records, active means well fitted curve in the direction sought with a large enough effect; inconclusive means small, poorly fitted or top-dose-only effect, or another doubt; inactive means no such curve, though single readings can be large; an effect the other way counts as inactive or inconclusive. Potency means the concentration at half of the fitted maximal effect.
SMILES,JMJD2A Tudor inh,HP1b binding inh,L3MBTL1 inh,PLK1 PBD block,BAZ2B block,VDR inh
CCN(CC)CCCn1c(=S)[nH]c2ncccc2c1=O,8.9µM*,?,·,?,-9%,-3%
CC1=C(C(=O)N(C)C)CC(CC(=O)NC2CC2)C(=O)N1Cc1ccccc1 (centres undefined),·,·,·,-2%,·,·
CCn1cc(C(=O)N2CCN(c3ccccc3OC)CC2)c(=O)c2cc(S(=O)(=O)N3CCCCC3)ccc21,-9%,-4%,·,·,·,-12%
O=C(Cc1ccccc1)c1ccc(O)cc1O,-7%,26%,·,-8%,·,-15%
O=C(NCc1ccccn1)Nc1cccc(NC(=O)NCc2ccccn2)c1,-5%[57.1 µM],38%,16%[11.4 µM],-4%,-36%,9%
CC(C)NCc1cccc([N+](=O)[O-])c1,20µM*,?,-2%,-5%,56µM*,?
O=C(Nc1nnc(Cc2ccc(Cl)cc2)s1)C1CCCO1 (centres undefined),1%,-12%,-2%,24µM*,-22%,-7%
CCOc1ccc2ncc(C(=O)c3ccc(OC)cc3)c(N3CCN(CC)CC3)c2c1,-33%,12%,-24%,-7%,?,-3%
CC(=O)Nc1cccc(-c2csc(Nc3ccccn3)n2)c1,?,6%,-5%,-1%,-11%,11%
Nc1cc(S(=O)(=O)O)cc2ccc(S(=O)(=O)O)cc12,-11%,-22%,·,-10%,·,5%
CN=c1scc(-c2ccc(OC)cc2)n1/N=C(\C)c1cccnc1,50µM*,45µM*,?,-8%,32µM*,4%
N#Cc1cccc(-c2nc(Nc3ccncc3)c3ccccc3n2)c1,·,·,·,·,·,120%
CS(=O)(=O)N(CC(=O)Nc1ccccc1Br)Cc1ccccc1,-31%,5%,6%,-2%,6%,-21%
CC(=O)Nc1cc2c(cc1Br)OCCO2,-12%,8%,7%,-8%,5%,16%
COc1cccc(/C=N/Nc2ncnc3scc(-c4ccccc4)c23)c1O,45µM*,-1%,32µM*,11%,13µM*,-2%
CN(C)CCNC(=O)c1scc2c1CCCC2,89µM*,25%,·,-12%,?,-12%
O=[N+]([O-])c1cccc(/C=N\N2CCN(Cc3ccccc3Cl)CC2)c1,45µM*,?,-22%,-1%,35µM*,5%
CN(CC(=O)NCc1ccc(F)cc1)S(=O)(=O)c1ccc2[nH]c3c(c2c1)CCCC3,?,-2%,·,·,40µM*,13%
COc1ccccc1N1CCN(C(=O)c2cn(C)c3ccc(S(=O)(=O)N(C)C4CCCCC4)cc3c2=O)CC1,4%,32%,·,·,·,-5%
CCOC(=O)c1nnn(-c2nc(N3CCCC3)nc(N3CCCC3)n2)c1-c1ccccc1,79µM*,-6%,3%,-25%,-3%,14%
Cc1noc(C)c1C(=O)N(C)C[C@@H]1OCc2ccccc2-c2c(n(C)c3ccccc23)C(=O)N([C@H](C)CO)C[C@H]1C,·,·,·,-3%,·,·
Cc1cc(-n2c(C)cc(C(=O)CSc3ccccn3)c2C)no1,-27%,-22%,-10%,17µM*,·,-15%
Cc1nn(CC(=O)NCC(C)c2ccccc2)c(=O)c2cc3ccccc3n12 (centres undefined),-4%,12%,·,·,-7%,-8%
O=C(CSc1nc(CCC2CCCC2)nc2ccccc12)NCc1ccc2c(c1)OCO2,-10%,44%,17%,-9%,5%,1%
COCCn1c(C)c(C)c2c(NCCc3ccccc3)ncnc21,18µM*,?,·,-6%,28µM*,-8%
SMILES,JMJD2A Tudor inh,HP1b binding inh,L3MBTL1 inh,PLK1 PBD block,BAZ2B block,VDR inh
Cn1c(=O)[nH]c(=O)c2[nH]c(CN3CCN(C(=O)c4ccco4)CC3)nc21,3.2µM*,12%,11%,-5%,-22%,-2%
O=C(c1cccc(C(=O)N2CCN(c3ccccc3F)CC2)c1)N1CCN(c2ccccc2F)CC1,-12%,14%,·,-11%,-26%,14%
Oc1c(C(c2ccccc2)N2CCOCC2)sc2nc(-c3ccco3)nn12 (centres undefined),-15%,35%,·,·,-10%,13%
Cc1cc(C)c2c(CC(=O)Nc3ccc(S(=O)(=O)N4CCCC(C)C4)cc3)coc2c1 (centres undefined),-23%,-3%,·,·,-33%,11%
CCCCN(CC)Cc1ccc(CNC(=S)Nc2ccc(C)cc2Cl)o1,-34%,3%,·,-28%,4%,12%
CCc1ccccc1N(CC(=O)N1CCN(c2ccccc2)CC1)S(C)(=O)=O,79µM*,-21%,-2%,?,·,-9%
Oc1ccc(Cc2ccccc2)c2cccnc12,79µM*,34%,·,-14%,·,2%
Cn1c(=O)c2c(-c3ccccc3)n(Cc3ccccn3)cc2n(C)c1=O,-29%,48%,·,-21%,50µM*,-14%
CC1=CC(=O)C=C(C)C1=NOC(=O)c1cccc([N+](=O)[O-])c1,-17%,29%,·,9.5µM*,?,3%
CCc1ccccc1S(=O)(=O)Cc1ccc(C(=O)NCCc2ccc(C)cc2)o1,20µM*,49%,·,·,-2%,-23%
O=C1CNc2ccc(C(=O)N3CCN(c4ccccn4)CC3)cc2N1,?,19%,·,24µM*,-11%,-28%
CC(C)C[C@H](NC(=O)c1nc[nH]c1C(=O)N[C@@H](CC(C)C)C(=O)OCc1ccccc1)C(=O)OCc1ccccc1,-24%,42%,-1%,0%,-2%,-4%
COc1ccc(-c2nc(C(=O)O)cs2)cc1OC,?,16%,-11%,-3%,-1%,45%
CCCCC(C(=O)O)C(C)CC(=O)Nc1nncs1 (centres undefined),-18%[11.4 µM],20%,7%,21µM*,0%,-23%
COc1ccc(OC)c(NC(=O)C(CC(=O)O)NCc2ccco2)c1 (centres undefined),45µM*,-12%,-6%,-11%,-31%,12%
CCOc1ccc2c(c1)[nH]c(=S)n2C,56µM*,-34%,4%,13µM*,-15%,?
COc1ccc(-c2cc3ccccc3n2CC(O)CN2CCC(C)CC2)cc1 (centres undefined),18µM*,?,·,-20%,50µM*,-7%
